PubChem BioAssay (NCI)
This is part of a sample that, as a whole, favours compounds with a hit. Of some 83,000 tested, about 20% had one in any assay.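 Compound tested at a single concentration for 48 hours in 96-well plates; a percent growth value below 10 was scored as active.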 Unmarked numbers belong to inactive results. Active and inactive are the calls of the source.

Legend:
Assay in all cases: NCI-60 one-dose screen, 48 h (100 = growth as untreated, 0 = no growth, -100 = all killed)
Settings in all cases: 10 µM unless noted
DU-145 prostate = tested on: DU-145 prostate
MALME-3M melanoma = tested on: MALME-3M melanoma
MDA-MB-231 breast = tested on: MDA-MB-231 breast
RXF 393 renal = tested on: RXF 393 renal
SF-268 CNS = tested on: SF-268 CNS
SF-295 CNS = tested on: SF-295 CNS
SF-539 CNS = tested on: SF-539 CNS
UACC-257 melanoma = tested on: UACC-257 melanoma
M14 melanoma = tested on: M14 melanoma
HCT-15 colon = tested on: HCT-15 colon
HT29 colon = tested on: HT29 colon
SNB-75 CNS = tested on: SNB-75 CNS
SNB-19 CNS = tested on: SNB-19 CNS
U251 CNS = tested on: U251 CNS
PC-3 prostate = tested on: PC-3 prostate
SK-MEL-5 melanoma = tested on: SK-MEL-5 melanoma
UACC-62 melanoma = tested on: UACC-62 melanoma
LOX IMVI melanoma = tested on: LOX IMVI melanoma
SK-MEL-28 melanoma = tested on: SK-MEL-28 melanoma

| Structure (SMILES) | growth (DU-145 prostate) [%] | growth (MALME-3M melanoma) [%] | growth (MDA-MB-231 breast) [%] | growth (RXF 393 renal) | growth (SF-268 CNS) [%] | growth (SF-295 CNS) [%] | growth (SF-539 CNS) [%] | growth (UACC-257 melanoma) [%] | growth (M14 melanoma) [%] | growth (HCT-15 colon) | growth (HT29 colon) | growth (SNB-75 CNS) [%] | growth (SNB-19 CNS) [%] | growth (U251 CNS) [%] | growth (PC-3 prostate) | growth (SK-MEL-5 melanoma) [%] | growth (UACC-62 melanoma) | growth (LOX IMVI melanoma) | growth (SK-MEL-28 melanoma) [%] |
| --- | --- | --- | --- | --- | --- | --- | --- | --- | --- | --- | --- | --- | --- | --- | --- | --- | --- | --- | --- |
| NS(=O)(=O)c1ccc(CCN2C(=O)C3C(C2=O)C2(Cl)C(Cl)=C(Cl)C3(Cl)C2(Cl)Cl)cc1 (configuration not stated) | 96.5 | 90.5 | 92.9 | 109% | 102 | 94 | 92.5 | 110 | 94.5 | 90.5% | 85.8% | 88 | 101 | 104 | 42.3% | 92.9 | 75.2% | 92.1% | 108 |
| COCc1cnccc1NC1CCCCCC1 | 108 | 105 | 101 | 100% | 101 | 101 | 101 | 99.5 | 94.2 | 107% | 90.7% | 98.1 | 104 | 103 | 98.1% | 101 | 98.7% | 100% | 110 |
| O=C(/C(=C\c1ccc([N+](=O)[O-])cc1)S(=O)Cc1ccc(F)cc1)c1ccc(F)cc1 (configuration not stated) | 33.1 | 18.5 | 12.8 | -67.8% (active) | 31.5 | 77.6 | 39.4 | 93.2 | 38 | 2.57% (active) | -55% (active) | 72.1 | 41 | 10.3 | 7.46% (active) | 76.7 | -22.4% (active) | -52.1% (active) | 23.2 |
| CC[C@]12C=CCN3CC[C@@]4(c5cc(NC(=O)CCC(=O)O[C@H]6CC[C@H]7[C@@H]8CCC9=CC(=O)CC[C@@H]9[C@H]8CC[C@]67C)c(OC)cc5N(C)[C@H]4[C@@](O)(C(=O)OC)[C@@H]1OC(C)=O)[C@@H]32 | 82.2 | 98.9 | 68.5 | 82.7% | 74.4 | 86.3 | 94.8 | 76.2 | 77.1 | 62.2% | 62.8% | 68.6 | 85 | 74.1 | 53.6% | 43.8 | 64.1% | 84.7% | 91.7 |
| COc1cc(NCCCCCNC(C)(C)C)c2ncccc2c1 | 112 | 107 | 89.8 | 97.4% | 105 | 77.5 | 99.7 | 133 | 104 | 91.2% | 85.9% | 53.2 | 91.7 | 100 | 76.4% | 100 | 89.6% | 93.7% | 107 |
| O=C1Nc2ccccc2/C1=C\c1c(-c2ccc(F)cc2)nc2ccccn12 | 94.5 | 73.7 | 60.2 | 67% | 77.7 | 59.9 | 78 | 102 | 53.2 | 58.2% | 58.7% | 71.3 | 77.7 | 93.3 | 62.5% | 58 | 65.1% | 68.3% | 87.2 |
| O=C1c2cccc3c(-c4ccc5c(c4)ncn5C4CCCCC4)ccc(c23)C(=O)N1CCO | 100 | 105 | 71.1 | 106% | 93.9 | 81.9 | 99 | 94.5 | 106 | 98.5% | 83.6% | 86.6 | 98.1 | 93.2 | 85% | 62 | 74.4% | 87.4% | 116 |
| O=C(O)c1ccc2c(c1)C(=O)N(Cc1ccccc1)C2=O | 102 | 97.4 | 101 | 103% | 98 | 95 | 103 | 74.2 | 100 | 99.9% | 99.9% | 94.2 | 95.1 | 92.7 | 96.2% | 99.7 | 97.9% | 95.7% | 110 |
